From the supplement of paper PMC9433436
± gives the standard deviation of the averaged measurements. Whole data set: some 4,100 sequences, median “relative kcat/Km (krel) vs genomic leader AAAGAU” near 1.7, cut for the highest 2% near 6.5. Only a selection was taken, and the highest values are over-represented in it overall.

Target: T1, E. coli RNase P holoenzyme (M1 P RNA + rnpA protein) (UniProt P0A7Y8)
T1 sequence: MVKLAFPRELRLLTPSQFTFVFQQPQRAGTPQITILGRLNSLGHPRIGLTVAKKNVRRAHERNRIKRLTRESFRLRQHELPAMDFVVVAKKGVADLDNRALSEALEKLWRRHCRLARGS
Experiment: relative kcat/Km (krel) vs genomic leader AAAGAU (relative (reference leader = 1)); higher = faster RNase P cleavage
Experimental: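 HTS-Kin: a pool of ptRNA-Met (21C construct) with all 4096 combinations of 5' leader nucleotides N(-6) to N(-1) was processed in vitro by E. coli RNase P (P RNA + rnpA/C5 protein) under multiple-turnover conditions at 37 C, pH 8, 17.5 mM MgCl2. Residual substrate was Illumina-sequenced at several fractions reacted, and relative kcat/Km (krel) was computed by internal competition kinetics, calibrated to the genomic leader (AAAGAU = 1). The listed hexamer is the varied N(-6)..N(-1) leader (DNA letters), and it sits between a fixed 5' stem-loop flank (GCAUGCACGAAAGUGCGUGCUAUGAA) and the mature tRNA-Met starting GGCUACGUAGCUCAGUUGG. Two technical replicates are averaged.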

[1] = fraction of substrate reacted: ~9-10% (9.79% repeat 1, 9.1% repeat 2)
[2] = fraction of substrate reacted: ~13-16% (15.68% repeat 1, 13.17% repeat 2)
[3] = fraction of substrate reacted: ~26-29% (28.66% repeat 1, 26.4% repeat 2)

Row | Sequence | relative kcat/Km [1] | relative kcat/Km [2] | relative kcat/Km [3]
1 | TTTAAA | 3.37 ± 1.6 | 3.88 ± 0.2 | 5.35 ± 2.1
2 | TATTCT | 3.27 ± 1.2 | 4.15 ± 0.4 | 5.78 ± 2.3
3 | GGCGAA | 2.38 ± 1.1 | 2.86 ± 0.39 | 3.85 ± 1.4
4 | TGGACT | 1.76 ± 0.67 | 0.899 ± 0.057 | 0.76 ± 0.046
5 | CAAATA | 2.33 ± 2.3 | 1.68 ± 0.092 | 1.78 ± 0.47
6 | GGGGCC | 0.798 ± 0.048 | 0.576 ± 0.47 | 0.579 ± 0.14
7 | TTCAAA | 4.87 ± 2.9 | 6.52 ± 1.5 | 9.38 ± 3.5
8 | AGTCAC | 4.5 ± 2.3 | 4.987 ± 0.032 | 7.1 ± 2.9
9 | GTCGAT | 1.85 ± 0.87 | 2.87 ± 0.49 | 3.7 ± 1.3
10 | GACAAT | 3.33 ± 1.5 | 3.55 ± 1.1 | 5.83 ± 2.4
11 | CCCTAA | 3.68 ± 0.17 | 4.41 ± 1.4 | 6.7 ± 3.1
12 | ATCTAC | 4.97 ± 1.4 | 6.58 ± 2 | 9.08 ± 4.5
13 | CTCCAC | 4.55 ± 1.9 | 5.88 ± 1.5 | 7.81 ± 3.1
14 | GGATAT | 1.83 ± 0.13 | 2.63 ± 0.49 | 3.4 ± 1.9
15 | TCCTCC | 3.65 ± 1.8 | 4.58 ± 1.2 | 6.57 ± 2.7
16 | TTCCGC | 4.23 ± 1.3 | 5.35 ± 0.93 | 8.49 ± 3.5
17 | CTCATG | – | 1.28 ± 0.22 | 3.1 ± 0.052
18 | AGTCAA | 2.58 ± 0.11 | 4 ± 1.2 | 6.05 ± 2.9
19 | TCACAT | 3.6 ± 1.2 | 4.18 ± 0.55 | 6.08 ± 2.7
20 | AGCTGG | – | 0.38 ± 0.056 | 0.572 ± 0.15
21 | CACTAT | 4.78 ± 1.4 | 6.06 ± 2 | 8.37 ± 3.9
22 | TTCTTG | 1.95 ± 1.7 | 1.96 ± 0.17 | 4 ± 1.1
23 | GAAGAT | 1.93 ± 1.7 | 1.36 ± 0.085 | 1.34 ± 0.35
24 | TACGTA | 2.14 ± 0.53 | 2.47 ± 0.38 | 3.67 ± 1.2
25 | CTCAAA | 4.31 ± 1.6 | 4.92 ± 1.4 | 8.02 ± 3.1
26 | TGATAC | 2.83 ± 0.46 | 3.97 ± 0.42 | 5.76 ± 2.1
27 | ATTACC | 1.64 ± 0.48 | 1.65 ± 0.26 | 2.21 ± 0.71

Row | Sequence | relative kcat/Km [1] | relative kcat/Km [2] | relative kcat/Km [3]
28 | CGTCAG | 0.776 ± 0.25 | 1.34 ± 0.28 | 3.11 ± 0.5
29 | TTTGAT | 0.799 ± 0.12 | 1.01 ± 0.025 | 1.39 ± 0.26
30 | GTTATG | – | 1.56 ± 0.24 | 3.32 ± 0.7
31 | AATTGA | 2.34 ± 0.47 | 3.16 ± 0.37 | 4.64 ± 1.2
32 | CGAAGA | 1.79 ± 0.84 | 2.39 ± 1 | 3.52 ± 0.96
33 | GAGAAA | 2.38 ± 1.1 | 3.13 ± 0.99 | 3.4 ± 0.98
34 | AACTGG | – | – | 0.249 ± 0.046
35 | GGTAGA | 2.41 ± 0.65 | 2.19 ± 0.26 | 3.13 ± 1.6
36 | ATCCGA | 4.57 ± 1.7 | 4.95 ± 0.73 | 7.19 ± 2.7
37 | AGTTCG | – | 0.601 ± 0.24 | 1.95 ± 0.2
38 | TCACGC | 2.24 ± 0.65 | 3 ± 0.93 | 4.05 ± 1.5
39 | TGCTGC | 1.63 ± 0.12 | 1.51 ± 1.2 | 2.71 ± 1
40 | GTACAG | – | – | 1.99 ± 0.4
41 | GCTGAT | 1.1 ± 0.57 | 1.1 ± 0.49 | 0.636 ± 0.14
42 | AGTTAA | 3.63 ± 1.5 | 5.9 ± 0.68 | 7.15 ± 2.6
43 | TACCTT | 2.52 ± 0.33 | 3.78 ± 0.62 | 5.64 ± 2.6
44 | AAGTAA | 2.99 ± 1.7 | 3.36 ± 0.17 | 4.47 ± 1.6
45 | CTCACA | 3.32 ± 0.59 | 3.94 ± 0.75 | 5.85 ± 2.7
46 | CGAGAG | 0.809 ± 0.14 | – | 0.931 ± 0.1
47 | TATTGT | 0.735 ± 0.4 | – | –
48 | TCCTCA | 3.22 ± 0.45 | 4.2 ± 0.86 | 6.64 ± 2.4
49 | AACTCC | 3 ± 2.2 | 3.3 ± 0.49 | 4.38 ± 1.3
50 | TTTCAC | 3.76 ± 1.6 | 4.95 ± 0.89 | 6.83 ± 2.6
51 | TAATGG | 0.461 ± 0.18 | – | –
52 | CCTTAT | 3.19 ± 0.95 | 4.47 ± 0.36 | 6.48 ± 2.4
53 | TGACAA | 3.11 ± 2.1 | 3.72 ± 0.47 | 4.23 ± 1.4
54 | CCATAG | – | 0.327 ± 0.075 | 1.95 ± 0.2

Row | Sequence | relative kcat/Km [1] | relative kcat/Km [2] | relative kcat/Km [3]
55 | TTTCAA | 2.81 ± 1.9 | 2.95 ± 0.37 | 4.9 ± 2.3
56 | ACTAAC | 1.48 ± 0.31 | 1.42 ± 0.44 | 2.32 ± 0.65
57 | TCCCGC | 4.31 ± 2.6 | 5.2 ± 0.32 | 7.32 ± 3.2
58 | ACGTTG | – | – | 1.56 ± 0.44
59 | TAGTAA | 3.7 ± 0.66 | 4.78 ± 0.65 | 6.72 ± 3
60 | TACTTA | 3.1 ± 0.66 | 4.1 ± 0.88 | 5.63 ± 2.6
61 | CGCTAA | 3.07 ± 0.43 | 3.99 ± 1.2 | 5.96 ± 2.3
62 | ACAGTG | – | – | 0.981 ± 0.72
63 | AAATAA | 2.68 ± 1.5 | 2.92 ± 0.98 | 3.44 ± 1.2
64 | AACAAC | 2.99 ± 0.85 | 3.22 ± 0.17 | 4.45 ± 1.8
65 | GTCTAC | 4.47 ± 0.65 | 6.86 ± 2.4 | 10.1 ± 4.8
66 | CTCGGA | – | – | 0.671 ± 0.41
67 | TGTGAA | 2.72 ± 0.39 | 2.92 ± 0.98 | 3.58 ± 1.9
68 | TCCTGA | 3.23 ± 0.83 | 4.19 ± 0.42 | 6.6 ± 2.5
69 | TGCTGT | – | 0.877 ± 0.71 | 1.11 ± 1.1
70 | TGATTC | 1.39 ± 0.61 | 2.97 ± 1.2 | 3.89 ± 1.8
71 | AATGAA | 2.18 ± 1.1 | 2.14 ± 0.073 | 2.72 ± 0.88
72 | TTTAGA | 2.52 ± 0.65 | 3.74 ± 0.44 | 5.73 ± 2.2
73 | CTCGCG | 2.22 ± 1.4 | 1.19 ± 1.2 | 3.19 ± 1
74 | CTGGCG | 0.881 ± 0.58 | – | 0.461 ± 0.2
75 | AGCCTA | 2.05 ± 0.87 | 1.97 ± 0.57 | 2.57 ± 0.69
76 | GACAGC | 3.44 ± 1 | 4.06 ± 0.54 | 5.59 ± 1.6
77 | ATAACA | 0.435 ± 0.37 | 0.897 ± 0.17 | 1.43 ± 0.58
78 | ACTCGT | – | – | 2.02 ± 1.7
79 | TATTAT | 4.02 ± 1.1 | 5.95 ± 1.7 | 9.03 ± 4.1
80 | CTGACC | – | 0.599 ± 0.52 | 1.2 ± 0.63
81 | ATCAAC | 3.56 ± 1.5 | 4.05 ± 0.78 | 5.86 ± 1.6

Row | Sequence | relative kcat/Km [1] | relative kcat/Km [2] | relative kcat/Km [3]
82 | ATACGT | 0.722 ± 0.057 | 1.92 ± 1.6 | –
83 | AGCCAT | 3.54 ± 1.2 | 3.08 ± 0.86 | 4.77 ± 2
84 | TGCAAC | 1.87 ± 0.58 | 1.45 ± 0.22 | 2.22 ± 0.84
85 | GCTATC | 1.45 ± 0.98 | 0.842 ± 0.77 | 1.645 ± 0.013
86 | AATTAA | 2.86 ± 2 | 3.37 ± 0.39 | 4.73 ± 1.6
87 | TTTTGG | 0.508 ± 0.012 | – | 0.844 ± 0.31
88 | TTTCAT | 4.15 ± 1.4 | 5.11 ± 0.89 | 7.53 ± 3.4
89 | GATGGT | – | – | 2.1 ± 0.88
90 | TGTTGC | 2.72 ± 0.32 | 2.95 ± 0.082 | 4.88 ± 1.9
91 | CTAAAA | 2.15 ± 0.51 | 2.43 ± 0.18 | 2.89 ± 0.88
92 | AACGCC | 1.93 ± 0.48 | 3.24 ± 1.4 | 4.53 ± 1.3
93 | TGCTGA | 1.907 ± 0.0028 | 1.69 ± 0.5 | 2.71 ± 1
94 | GTCATC | 4.03 ± 1.8 | 5.36 ± 1.2 | 8.03 ± 3.5
95 | CCTCAC | 2.54 ± 0.75 | 3.07 ± 0.55 | 4.22 ± 1.2
96 | ATTGAA | 2.28 ± 0.51 | 2.44 ± 0.32 | 3.48 ± 1.1
97 | TTCTGC | 4.12 ± 0.25 | 5.95 ± 2.2 | 8.28 ± 3.5
98 | AACAAG | – | 1.32 ± 0.57 | 3.26 ± 0.69
99 | GTTGTT | 0.832 ± 0.53 | 0.86 ± 0.24 | 1.07 ± 0.92
100 | GGCTAA | 2.12 ± 0.85 | 2.32 ± 0.78 | 3.19 ± 0.8
101 | TTTTAG | 3.3 ± 2.5 | 2.5 ± 0.78 | 4.51 ± 1.2
102 | CACTGA | 2.94 ± 1.2 | 3.71 ± 0.65 | 5.8 ± 1.7
103 | ATCCCC | 2.42 ± 0.41 | 3.13 ± 0.35 | 4.59 ± 2.2
104 | GCAATG | – | – | 1.35 ± 0.34
105 | CGATGC | 2.88 ± 0.51 | 2.7 ± 1.8 | 4.03 ± 1.4
